Results taken from PubChem BioAssay (NCATS).
Results filed as inconclusive are left out. Activity calls are given as the source filed them. Calls follow the shape of the dose curve; as a rule, active = well fitted cell-killing curve with a large enough effect; inconclusive = small, poorly fitted or top-dose-only effect, or effect the other way; inactive = flat fitted curve, though single readings scatter.

Tests used:
Test in all cases: Primary qHTS to identify gynecologic anti-cancer compounds using libraries of approved drugs and bioactive compounds (AID 1345084); also: nearly all actives have a fitted effect of over 55% in size
C33A = settings: Gynecologic cancer cell panel viability, ATPlite luminescence, 48 h; series mostly up to 57.5 µM
Procedure, shortened: (§1)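 Cell viability after 48 h drug treatment, ATPlite luminescence readout; five doses.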

CAOV3 = settings: Gynecologic cancer cell panel viability, ATPlite luminescence, 48 h; series mostly up to 57.5 µM
Procedure, shortened: as §1

CASKI = settings: Gynecologic cancer cell panel viability, ATPlite luminescence, 48 h; series mostly up to 57.5 µM
Procedure, shortened: as §1

Es-2 = settings: Gynecologic cancer cell panel viability, ATPlite luminescence, 48 h; series mostly up to 57.5 µM
Procedure, shortened: as §1

HeLa = settings: Gynecologic cancer cell panel viability, ATPlite luminescence, 48 h; series mostly up to 57.5 µM
Procedure, shortened: as §1

Hek293T = settings: Gynecologic cancer cell panel viability, ATPlite luminescence, 48 h, control line for the selectivity index; series mostly up to 57.5 µM
Procedure, shortened: as §1

JEG-3 = settings: Gynecologic cancer cell panel viability, ATPlite luminescence, 48 h; series mostly up to 57.5 µM
Procedure, shortened: as §1

OV90 = settings: Gynecologic cancer cell panel viability, ATPlite luminescence, 48 h; series mostly up to 57.5 µM
Procedure, shortened: as §1

PA-1 = settings: Gynecologic cancer cell panel viability, ATPlite luminescence, 48 h; series mostly up to 57.5 µM
Procedure, shortened: as §1

SKOV3 = settings: Gynecologic cancer cell panel viability, ATPlite luminescence, 48 h; series mostly up to 57.5 µM
Procedure, shortened: as §1

Tov-21-G = settings: Gynecologic cancer cell panel viability, ATPlite luminescence, 48 h; series mostly up to 57.5 µM
Procedure, shortened: as §1

Tov112D = settings: Gynecologic cancer cell panel viability, ATPlite luminescence, 48 h; series mostly up to 57.5 µM
Procedure, shortened: as §1
% is scaled to controls: 0 for no effect and ±100 for the full control effect.

C[C@]12CCC(=O)C=C1[C@@H](O)C[C@@H]1[C@@H]2[C@@H](O)C[C@@]2(C)[C@H]1CC[C@]2(O)C(=O)CO
inactive: Potency (C33A) | Potency (CAOV3) | Potency (CASKI) | Potency (Es-2) | Potency (HeLa) | Potency (Hek293T) | Potency (JEG-3) | Potency (OV90) | Potency (PA-1) | Potency (SKOV3) | Potency (Tov-21-G) | Potency (Tov112D)

C=C1CC2C3(C)C(OC(C)=O)CC(=O)OC(C)(C)C3C(O)C(OC(C)=O)C2(C)C2C(=O)OC(C)C(=O)C12C (stereo not drawn)
inactive: Potency (C33A) | Potency (CAOV3) | Potency (CASKI) | Potency (Es-2) | Potency (HeLa) | Potency (Hek293T) | Potency (JEG-3) | Potency (OV90) | Potency (PA-1) | Potency (SKOV3) | Potency (Tov-21-G) | Potency (Tov112D)

CC[C@H]1OC(=O)[C@H](C)[C@@H](O[C@H]2C[C@@](C)(OC)[C@@H](O)[C@H](C)O2)[C@H](C)[C@@H](O[C@@H]2O[C@H](C)C[C@H](N(C)C)[C@H]2O)[C@@](C)(O)C[C@@H](C)[C@@H]2N[C@@H](COCCOC)OC([C@H]2C)[C@]1(C)O
inactive: Potency (C33A) | Potency (CAOV3) | Potency (CASKI) | Potency (Es-2) | Potency (HeLa) | Potency (Hek293T) | Potency (JEG-3) | Potency (OV90) | Potency (PA-1) | Potency (SKOV3) | Potency (Tov-21-G) | Potency (Tov112D)

C[C@@H](OC(=O)/C=C/c1ccc(O)cc1)C1=C[C@]2(C=C[C@@H]3C(C(=O)O)=CO[C@@H](O[C@@H]4O[C@H](CO[C@@H]5O[C@H](CO)[C@@H](O)[C@H](O)[C@H]5O)[C@@H](O)[C@H](O)[C@H]4O)[C@@H]32)OC1=O
inactive: Potency (C33A) | Potency (CAOV3) | Potency (CASKI) | Potency (Es-2) | Potency (HeLa) | Potency (Hek293T) | Potency (JEG-3) | Potency (OV90) | Potency (PA-1) | Potency (SKOV3) | Potency (Tov-21-G) | Potency (Tov112D)

CC1CCC2C(C(=O)O)=CC3C(O)C(C)(C)CC123 (stereo not drawn)
inactive: Potency (C33A) | Potency (CAOV3) | Potency (CASKI) | Potency (Es-2) | Potency (HeLa) | Potency (Hek293T) | Potency (JEG-3) | Potency (OV90) | Potency (PA-1) | Potency (SKOV3) | Potency (Tov-21-G) | Potency (Tov112D)

CO[C@H]1C=C2C(CC[C@H](O[C@@H]3O[C@H](CO)[C@@H](O)[C@@H](O)[C@H]3O)C2(C)C)[C@]2(C)CC[C@]3(C)C([C@H](C)C(O)C(C=C(C)C)O[C@@H]4O[C@H](CO)[C@@H](O)[C@@H](O)[C@H]4O)CC[C@@]3(C)C12 (stereo partly drawn)
inactive: activity change, negative = cytotoxicity (C33A) -3.11% [at 11.6 µM] | activity change, negative = cytotoxicity (CAOV3) 7.91% [at 11.6 µM] | activity change, negative = cytotoxicity (CASKI) -4.92% [at 11.6 µM] | activity change, negative = cytotoxicity (Es-2) 2.74% [at 11.6 µM] | activity change, negative = cytotoxicity (HeLa) 0.609% [at 11.6 µM] | activity change, negative = cytotoxicity (Hek293T) 12.3% [at 11.6 µM] | activity change, negative = cytotoxicity (JEG-3) -6.82% [at 11.6 µM] | activity change, negative = cytotoxicity (OV90) 5.72% [at 11.6 µM] | activity change, negative = cytotoxicity (PA-1) -0.818% [at 11.6 µM] | activity change, negative = cytotoxicity (SKOV3) -12.6% [at 11.6 µM] | activity change, negative = cytotoxicity (Tov-21-G) 4% [at 11.6 µM] | activity change, negative = cytotoxicity (Tov112D) 2.11% [at 11.6 µM]

CC(=O)O[C@H]1C[C@@H]2[C@]3(CC[C@]4(C)[C@@H](C5(C)CCC(C(C)(C)O)O5)[C@@H](O)C[C@@]24C)C[C@@]32CC[C@H](O[C@@H]3OC[C@@H](O)[C@H](O)[C@H]3O)C(C)(C)[C@H]12 (stereo partly drawn)
inactive: Potency (C33A) | Potency (CAOV3) | Potency (CASKI) | Potency (Es-2) | Potency (HeLa) | Potency (Hek293T) | Potency (JEG-3) | Potency (OV90) | Potency (PA-1) | Potency (SKOV3) | Potency (Tov-21-G) | Potency (Tov112D)

O=c1ccn(C2OC(CO)C(O)C2O)c(=O)[nH]1 (stereo not drawn)
inactive: Potency (C33A) | Potency (CAOV3) | Potency (CASKI) | Potency (Es-2) | Potency (HeLa) | Potency (Hek293T) | Potency (JEG-3) | Potency (OV90) | Potency (PA-1) | Potency (SKOV3) | Potency (Tov-21-G) | Potency (Tov112D)

CCCC1=CC2=C(CO1)C(=O)C(C)(OC(=O)c1c(C)cc(OC)cc1O)C(O)C2 (stereo not drawn)
inactive: Potency (C33A) | Potency (CAOV3) | Potency (CASKI) | Potency (Es-2) | Potency (HeLa) | Potency (Hek293T) | Potency (JEG-3) | Potency (OV90) | Potency (PA-1) | Potency (SKOV3) | Potency (Tov-21-G) | Potency (Tov112D)

C=C1CC/C=C(/CO)C(=O)C[C@@H]2[C@@H]1CC2(C)C
inactive: Potency (C33A) | Potency (CAOV3) | Potency (CASKI) | Potency (Es-2) | Potency (HeLa) | Potency (Hek293T) | Potency (JEG-3) | Potency (OV90) | Potency (PA-1) | Potency (SKOV3) | Potency (Tov-21-G) | Potency (Tov112D)

C/C=C(\C)C(=O)OC[C@H]1O[C@H](O[C@H]2O[C@H](CO)[C@@H](OC(=O)/C(C)=C/C)[C@H](O)[C@H]2O[C@@H]2O[C@H](CO)[C@@H](O)[C@H](O)[C@H]2O)[C@H](O[C@@H]2O[C@H](CO)[C@@H](O)[C@H](O)[C@H]2O)[C@@H](O)[C@@H]1O
inactive: activity change, negative = cytotoxicity (C33A) 3.37% [at 11.6 µM] | activity change, negative = cytotoxicity (CAOV3) 17% [at 11.6 µM] | activity change, negative = cytotoxicity (CASKI) 6.41% [at 11.6 µM] | activity change, negative = cytotoxicity (Es-2) 10.5% [at 11.6 µM] | activity change, negative = cytotoxicity (HeLa) 13.4% [at 11.6 µM] | activity change, negative = cytotoxicity (Hek293T) 8.94% [at 11.6 µM] | activity change, negative = cytotoxicity (JEG-3) 2.7% [at 11.6 µM] | activity change, negative = cytotoxicity (OV90) 8.14% [at 11.6 µM] | activity change, negative = cytotoxicity (PA-1) 33.8% [at 11.6 µM] | activity change, negative = cytotoxicity (SKOV3) 3.25% [at 11.6 µM] | activity change, negative = cytotoxicity (Tov-21-G) 22.3% [at 11.6 µM] | activity change, negative = cytotoxicity (Tov112D) 9.9% [at 11.6 µM]

C=C1C(=O)OC2/C=C(\C)CC/C=C(\C(=O)O)CC/C=C(\C)CCC12 (stereo not drawn)
inactive: Potency (C33A) | Potency (CAOV3) | Potency (CASKI) | Potency (Es-2) | Potency (HeLa) | Potency (Hek293T) | Potency (JEG-3) | Potency (OV90) | Potency (PA-1) | Potency (SKOV3) | Potency (Tov-21-G) | Potency (Tov112D)

NC(=O)c1ccc(OCC2NC(=O)C3CCCN3C2=O)cc1 (stereo not drawn)
inactive: Potency (C33A) | Potency (CAOV3) | Potency (CASKI) | Potency (Es-2) | Potency (HeLa) | Potency (Hek293T) | Potency (JEG-3) | Potency (OV90) | Potency (PA-1) | Potency (SKOV3) | Potency (Tov-21-G) | Potency (Tov112D)

C[C@@H]1CC[C@H]2C(C)(C)[C@H](O)[C@H](O)C[C@]2(C)[C@@]12Cc1c(O)cc3c(c1O2)CNC3=O
inactive: Potency (C33A) | Potency (CAOV3) | Potency (CASKI) | Potency (Es-2) | Potency (HeLa) | Potency (Hek293T) | Potency (JEG-3) | Potency (OV90) | Potency (PA-1) | Potency (SKOV3) | Potency (Tov-21-G) | Potency (Tov112D)
